Screening results: PubChem BioAssay, several laboratories
The list is not random: actives were taken first. Their share in the collection is about 4.5%.
aSyn 5UTR inh = 5' untranslated region of α-synuclein, MLPCN primary screen | alpha-synuclein 5'UTR reporter, inhibitor activity | inhibition, % (tested at 7.5 µM) | 300,000 tested, 0.82% active | AID 1813; in the data active = inhibition above about 60%;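 also: H4 neuroglioblastoma cells stably carrying SNCA 5'UTR luciferase fusion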
697 NFkB inh = inhibitors of the PMA/ionomycin-induced NF-kB reporter in 697 B cells; 330,000 tested, 0.33% active; inhibition, % at 4 µM; 697 B-cell NF-kB luciferase reporter, 16 h; in the data active = inhibition above about 35%
Gli-Sufu block = antagonists of Gli-Sufu signaling | inhibition, % at 5 µM | Sufu-KO-LIGHT fibroblasts, Gli luciferase reporter luminescence | AID 588413 | 340,000 tested, 0.74% active;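 active = inhibition above about 55%, limit read from the data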
Mdm2-MdmX inh = human Mdm2/MdmX binding inhibition; O15151+Q00987; SaOS-2 split-luciferase Mdm2/MdmX complementation, luminescence; inhibition, % at 8 µM; 330,000 tested, 3% active; AID 485346;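 active = inhibition of at least 50% at 8 µM in the primary screen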
Target sequence (O15151 whole entry, looked up): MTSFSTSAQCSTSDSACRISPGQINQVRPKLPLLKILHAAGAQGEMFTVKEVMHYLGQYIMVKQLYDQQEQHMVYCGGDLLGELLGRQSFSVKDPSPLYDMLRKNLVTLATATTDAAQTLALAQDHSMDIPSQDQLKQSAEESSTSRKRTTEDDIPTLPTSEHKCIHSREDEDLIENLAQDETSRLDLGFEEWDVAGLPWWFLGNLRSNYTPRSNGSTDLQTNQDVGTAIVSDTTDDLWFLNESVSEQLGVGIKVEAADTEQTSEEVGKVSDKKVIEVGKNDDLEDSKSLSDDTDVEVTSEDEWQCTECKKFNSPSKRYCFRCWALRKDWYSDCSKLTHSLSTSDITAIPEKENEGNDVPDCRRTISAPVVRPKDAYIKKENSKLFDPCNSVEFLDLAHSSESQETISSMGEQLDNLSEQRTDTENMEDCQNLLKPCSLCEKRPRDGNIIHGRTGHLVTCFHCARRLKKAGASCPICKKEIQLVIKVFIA
Target sequence (Q00987 whole entry, looked up): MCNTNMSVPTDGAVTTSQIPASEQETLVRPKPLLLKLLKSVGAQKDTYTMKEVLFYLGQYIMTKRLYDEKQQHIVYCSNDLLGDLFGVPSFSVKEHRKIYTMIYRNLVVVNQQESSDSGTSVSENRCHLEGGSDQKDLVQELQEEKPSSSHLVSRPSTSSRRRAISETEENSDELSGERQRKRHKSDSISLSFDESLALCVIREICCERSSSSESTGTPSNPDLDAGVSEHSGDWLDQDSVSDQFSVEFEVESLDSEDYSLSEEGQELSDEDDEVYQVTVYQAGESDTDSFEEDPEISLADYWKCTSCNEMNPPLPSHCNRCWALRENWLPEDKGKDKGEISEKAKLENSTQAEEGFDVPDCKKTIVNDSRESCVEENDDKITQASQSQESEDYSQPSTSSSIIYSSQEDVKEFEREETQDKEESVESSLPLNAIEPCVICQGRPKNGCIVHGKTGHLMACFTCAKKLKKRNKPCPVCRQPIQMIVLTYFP
Jurkat NFkB inh = lowers PMA/ionomycin-induced NF-kB signal in Jurkat cells | PMA/ionomycin-induced NF-kB luciferase reporter, luminescence | inhibition, % at 4 µM | 330,000 tested, 0.53% active | AID 435003; in the data active = inhibition above about 50%
CSC inhib = blocks cancer stem cells | cancer stem cell-like cells viability, luminescence | inhibition, % at 7.5 µM | 300,000 tested, 1.1% active; in the data active = inhibition above about 75%; tested in HMLE shEcad cells
Jurkat NFkB conf = inhibitors of the PMA/ionomycin-induced NF-kB reporter in Jurkat cells, retest; Jurkat NF-kB luciferase, 16 h; inhibition, % at 4 µM; 2,700 tested, 27% active; shares compounds with Jurkat NFkB inh;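 active = inhibition reaching about 45% at 4 µM in either replicate, limit read from the data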
Numbers stand for hits; n = inactive; x = no result given.

SMILES	aSyn 5UTR inh	697 NFkB inh	Gli-Sufu block	Mdm2-MdmX inh	Jurkat NFkB inh	CSC inhib	Jurkat NFkB conf
COC1OC(COC(=O)c2ccccc2)C(OC(=O)c2ccccc2)C1OC(=O)c1ccccc1 (stereo not drawn)	n	n	n	n	n	n	x
CCOCC(=O)Nc1c(C(=O)Nc2ccc3c(c2)OCCO3)oc2ccccc12	n	n	n	n	n	n	n
O=C(CCCCn1ccc(=O)[nH]c1=O)Nc1ccc(O)c(C(=O)O)c1	x	x	n	x	x	x	x
COc1ccc(OCC(=O)Nc2ccc3c(c2)nc(CCN2CCCC2)n3C)cc1	n	n	n	n	n	n	x
OCCCNc1ncnc2c1cnn2-c1ccc(Cl)cc1	n	n	n	n	n	n	n
Nc1nc2cc(Cl)c(Br)cc2o1	x	x	n	x	x	x	x
O=C(Nc1ccc2c(c1)CCC2)c1ccc(F)cc1	n	n	n	n	n	n	n
COc1cccc2sc3ccc(C#CC4(O)CCCCC4)cc3c(=O)c12	n	n	n	n	n	n	n
COc1ccc(CN(C)C(=O)C2CSC3(C)CCC(=O)N23)cc1OC (stereo not drawn)	x	n	n	n	n	n	x
COc1ccc(C(=O)Nc2ccccc2C(=O)N/N=C/c2ccccn2)cc1OC	n	n	n	n	55.6	n	n
COc1cc(NC(=O)N2CCNC2=O)cc(C(=O)Nc2cccc(C(F)(F)F)c2)c1	68	n	n	n	67	n	51
O=S1(=O)C=CC(Nc2cccc(Cl)c2)C1 (stereo not drawn)	n	n	n	n	50	n	n
O=C(Nc1ccc(Cl)cc1Cl)c1cc2ccccc2o1	n	n	n	n	n	n	n
O=C(C1CCCN1S(=O)(=O)c1cccc2cccnc12)N1CCn2c1nc1ccccc12 (stereo not drawn)	n	n	n	n	n	n	x
CCOC(=O)c1c(S(=O)(=O)NCc2ccco2)c(C)n(C)c1C	n	n	n	n	n	n	x
O=C(c1cc(-c2ccc(Cl)cc2)on1)N1CCCCCC1	n	n	n	n	n	n	n
CCOC(=O)C1(CCOc2ccccc2)CCN(Cc2cccc(OCCO)c2)CC1	n	n	n	n	n	n	x
CCOC(=O)C1=C(CS(=O)(=O)c2ccccc2)NC(=O)NC1c1ccccc1OC (stereo not drawn)	n	n	n	n	n	n	x
O=C(Nc1nc2ccccc2[nH]1)c1cc2ccccc2o1	n	n	n	n	n	n	n
O=C(Nc1ccnn1C1CCN(Cc2ccccc2F)CC1)C1CCCC1	n	n	n	n	n	n	x
CCc1ccc(NC(=O)CCn2c(=O)c3cccn3c3ccccc32)cc1	n	n	n	n	n	n	x
CCN1C(=O)c2cccc3c(S(=O)(=O)NCc4ccccc4)ccc1c23	x	n	n	n	n	x	x
CCCCc1ccc(NC(=O)c2ccc(N(C)S(C)(=O)=O)cc2)cc1	n	n	n	n	50.1	n	54.2
c1ccc(-c2cc(-c3ccccc3)on2)cc1	n	n	n	n	n	n	n
CCOc1ccc(NC(=O)/C=C/c2ccccc2)c([N+](=O)[O-])c1	n	n	n	n	n	n	x
SMILES	aSyn 5UTR inh	697 NFkB inh	Gli-Sufu block	Mdm2-MdmX inh	Jurkat NFkB inh	CSC inhib	Jurkat NFkB conf
O=C(Nc1ccc2nsnc2c1)c1ccc2c(c1)OCO2	x	n	n	n	n	n	n
CN1/C(=C/C=C(/C#N)C(N)=O)C(C)(C)c2ccccc21	n	n	n	n	61	x	n
Cc1c(C(=O)NC2=NCCS2)oc2ccccc12	n	n	n	n	n	n	n
CN(C)S(=O)(=O)c1ccc(Nc2nc(C3CC3)nc3c2nnn3Cc2ccccc2Cl)cc1	n	n	n	n	57	x	65
COc1ccccc1C(=O)N/C(=C/c1ccc(Br)cc1)C(=O)NCC(=O)O	n	n	n	n	n	n	x
C=C[C@@H]1c2cccc(C)c2N(S(=O)(=O)c2ccc(C)cc2)[C@H](c2ccccc2)C1(C#N)S(=O)(=O)c1ccccc1 (stereo partly drawn)	x	n	n	n	n	x	x
COc1ccc(NC(=O)c2ccc(NCCCN3CCOCC3)c([N+](=O)[O-])c2)cc1	n	n	n	n	n	n	x
Nc1ccc(-c2nc3cc([N+](=O)[O-])ccc3o2)cc1	n	n	n	n	n	n	n
CC(=NNC(=O)c1ccncc1)c1ccccc1Cl	x	x	n	x	x	x	x
COc1cccc(-c2cc(C(=O)NC3CCCC3)no2)c1	n	n	n	n	n	x	n
CCOc1ccc(NC(=O)CCc2nnc3ccc(N4CCN(C)CC4)nn23)cc1	n	n	n	n	n	n	x
CCOc1cccc(-c2nnc3n2N=C(c2cc(OC)ccc2OC)CS3)c1	63	n	n	n	53	n	48
COc1ccc(C(=O)Nc2ccc3[nH]c(-c4cccc(OC)c4)cc(=O)c3c2)cc1	n	n	n	n	85	n	49
O=C(C1CCOCC1)N1CCCC(N2CCN(c3ccc(F)cc3)CC2)C1 (stereo not drawn)	n	n	n	n	n	n	x
CN(C)C(CNC(=O)c1cccc(S(=O)(=O)N2CCN(c3ccccc3)CC2)c1)c1ccccc1 (stereo not drawn)	x	x	n	x	x	x	x
Cc1ccc(C2=NN3C(C2)c2ccccc2OC32C(=O)Nc3ccccc32)cc1 (stereo not drawn)	n	n	n	n	n	n	n
COc1ccccc1NC(=O)CSc1nnc(CNC(=O)c2ccco2)n1C	n	n	n	n	n	n	x
O=c1[nH]c2ccsc2c(=O)n1-c1ccc(F)c(Cl)c1	n	n	n	n	n	n	x
NNC(=O)c1cc2c(s1)-c1cc(Cl)ccc1SC2	n	n	n	n	n	n	x
CC1=C(C)CC(C(=O)NC2CCN(C(C)C)CC2)C(C(=O)O)C1 (stereo not drawn)	n	n	n	n	n	n	x
CCCCOc1ccccc1C1CC(=O)NC2=C1C(=O)CCC2 (stereo not drawn)	94	n	n	n	62	n	50
O=C(CNCc1ccccc1Cl)Nc1ccc2c(c1)OCCO2	n	n	n	n	n	n	x
Cc1ccccc1NC(=O)Cc1nnc(N)s1	n	n	n	n	n	n	x
COCc1cc(Sc2ccc(Cl)cc2Cl)nc(-c2ccccc2)n1	n	n	n	n	n	n	x
O=C(Nc1nc2ccccc2[nH]1)c1ccc(F)cc1	n	n	n	n	n	x	n
SMILES	aSyn 5UTR inh	697 NFkB inh	Gli-Sufu block	Mdm2-MdmX inh	Jurkat NFkB inh	CSC inhib	Jurkat NFkB conf
CC(=O)OCCNc1cc(SC(C)C)c2nonc2c1[N+](=O)[O-]	x	n	n	n	n	n	x
Clc1ccc(SCCOCCN2CCOCC2)cc1	n	n	n	n	n	n	x
CC(C)CCNC(=O)C(c1ccc(O)cc1)N(Cc1ccco1)C(=O)CCC(=O)Nc1nccs1 (stereo not drawn)	n	n	n	n	n	n	x
COc1cc(/C=C/C(=O)N2CCCC2)cc(OC)c1OC	n	n	n	n	n	n	x
COc1ccc(C)cc1NC(=O)CSc1ccc(-c2sc(C)nc2C)nn1	n	n	n	n	51.2	n	n
Cc1oc2ccc(O)c(CN3CCOCC3)c2c1C(=O)c1ccc(Cl)cc1	n	n	n	n	n	n	x
C/C(=N\Nc1nncc2ccccc12)c1cccc(OC(F)F)c1	n	n	n	n	n	n	n
COc1cc2ccccc2cc1C(=O)Nc1ccc(C)cc1	n	n	n	n	n	n	x
CN1CCCN(S(=O)(=O)c2ccc3ccccc3c2)CC1	n	n	n	n	n	n	x
